The text below walks through data of PubChem BioAssay (NCATS).

“And” between values parts separate entries of the source, which are not always exact repeats. Identical values can stand only once. The source made the active and inactive calls.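 How the source made its calls: active means compounds whose dose series gives a full or clear partial fitted curve of increased nuclear translocation; inconclusive means weak partial curve or effect only at the top dose; inactive means no dose-dependent translocation response.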 Where only a bound is given, the exact number is not on record here.
Potency means the concentration at half of the fitted maximal effect.

Chain of Glucocorticoid receptor (Homo sapiens) (P04150 whole entry, looked up): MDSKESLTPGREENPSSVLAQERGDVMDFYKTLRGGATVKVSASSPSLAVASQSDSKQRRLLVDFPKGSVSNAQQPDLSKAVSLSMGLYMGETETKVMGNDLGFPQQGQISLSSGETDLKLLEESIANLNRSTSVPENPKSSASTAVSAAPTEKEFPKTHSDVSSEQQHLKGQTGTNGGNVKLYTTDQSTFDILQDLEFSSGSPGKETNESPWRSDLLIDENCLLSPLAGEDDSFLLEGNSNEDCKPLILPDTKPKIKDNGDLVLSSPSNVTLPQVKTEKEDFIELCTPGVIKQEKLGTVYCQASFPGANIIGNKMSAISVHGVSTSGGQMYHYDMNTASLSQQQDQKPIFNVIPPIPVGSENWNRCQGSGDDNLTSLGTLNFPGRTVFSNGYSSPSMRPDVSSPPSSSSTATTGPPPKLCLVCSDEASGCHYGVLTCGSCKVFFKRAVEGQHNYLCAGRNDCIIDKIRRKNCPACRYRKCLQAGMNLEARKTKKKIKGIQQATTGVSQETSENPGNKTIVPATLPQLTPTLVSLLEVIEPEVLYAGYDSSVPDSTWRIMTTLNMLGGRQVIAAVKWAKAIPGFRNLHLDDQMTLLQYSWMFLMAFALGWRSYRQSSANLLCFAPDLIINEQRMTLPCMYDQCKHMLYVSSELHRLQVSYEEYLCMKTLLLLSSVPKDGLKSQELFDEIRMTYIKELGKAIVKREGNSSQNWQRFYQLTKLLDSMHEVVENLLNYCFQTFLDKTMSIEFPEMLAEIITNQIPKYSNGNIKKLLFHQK

The assay concerns the target Glucocorticoid receptor (Homo sapiens) (UniProt P04150). Put plainly: GR-GFP Redistribution (AID 450). The note with it: U2OS GR-GFP nuclear translocation, laser cytometry, 2 h.
Take `COc1cccc(C(=O)NCCN2CCN(c3ccc(Cl)cc3)CC2)c1`: the Potency is > 46 µM (inactive).
With `Fc1ccc(C(OCCCc2cnc[nH]2)c2ccc(F)cc2)cc1`, the Potency was > 46 µM (inactive).
In the case of `O=C(O)Cc1ccc(-c2ccccc2)cc1`, the Potency was > 20.6 µM (inactive).
As to `Ic1ccc(N2CCN(Cc3c[nH]c4ncccc34)CC2)cc1`, the Potency is > 46 µM (inactive).
The result for `O=C(O)c1cc(=O)c2c(Cl)cc(Cl)cc2[nH]1` reads > 46 µM (inactive).
On to `COc1ccccc1N1CCN(CCCCNS(=O)(=O)c2cccc3c(N(C)C)cccc23)CC1`, for which the Potency is > 46 µM (inactive).
The result for `Nc1nc(Cl)nc2c1ncn2[C@@H]1O[C@H](CO)[C@@H](O)[C@H]1O` reads > 20.6 µM (inactive); that for `Clc1ccc(N2CCN(Cc3c[nH]c4ncccc34)CC2)cc1`, > 46 µM (inactive); that for `CN1[C@@H]2CC[C@H]1CC(OC(c1ccccc1)c1ccccc1)C2` (stereo not given in full), > 46 µM (inactive).
With `CN=c1nc(-c2ccccc2)n(-c2ccccc2)s1`, the Potency is > 46 µM (inactive).
As for `O=C(Nc1cccc(C(=O)Nc2ccc(S(=O)(=O)O)c3cc(S(=O)(=O)O)cc(S(=O)(=O)O)c23)c1)Nc1cccc(C(=O)Nc2ccc(S(=O)(=O)O)c3cc(S(=O)(=O)O)cc(S(=O)(=O)O)c23)c1`, the Potency is > 46 µM (inactive).
Take `NCCCCCCCCCCN`: the Potency was > 46 µM (inactive).
For `NCCSSCCN`, the Potency is > 46 µM (inactive).
As for `N#C/C(=C\c1ccc(O)c(O)c1)C(=O)NCCCc1ccccc1`, the figure is > 46 µM (inactive) and > 20.6 µM (inactive); as for `CC(C)Cc1ccc([C@H](C)C(=O)O)cc1`, > 46 µM (inactive) and > 20.6 µM (inactive).
As for `O=c1[nH]c2cc(Cl)c(Cl)cc2[nH]c1=O`, the Potency is > 46 µM (inactive).
As for `Cc1nc2sccn2c(=O)c1CCN1CCC(=C(c2ccccc2)c2ccc(F)cc2)CC1`, the Potency is > 46 µM (inactive) and > 20.6 µM (inactive).
As for `NC(N)=NC(=O)c1nc(Cl)c(N2CCCCCC2)nc1N`, the Potency was > 46 µM (inactive).
Consider `O=C1NC(O)=NC1(c1ccccc1)c1ccccc1`, for which the Potency was > 46 µM (inactive).
On to `CN1CCc2cc(NC(=O)Nc3cccnc3)ccc21`, for which the Potency is > 46 µM (inactive).
`CN(C)c1nc(N)c(C(=O)N=C(N)N)nc1Cl`: the Potency was > 46 µM (inactive).
`CCOc1ccc2nc(S(N)(=O)=O)sc2c1`: the Potency was > 20.6 µM (inactive).
For the compound `OC[C@H]1O[C@@H](n2cnc3c(Nc4ccccc4)ncnc32)[C@H](O)[C@@H]1O`, the Potency was > 20.6 µM (inactive).
`Nc1ccc(C(=O)O)c(O)c1`: the Potency is > 20.6 µM (inactive).
As for `COc1ccc(/C=C/C(=O)Nc2ccccc2C(=O)O)cc1OC`, the Potency was > 20.6 µM (inactive).
As for `O=C(O)c1cc([N+](=O)[O-])ccc1NCCCc1ccccc1`, the Potency is > 46 µM (inactive).
As to `CCCN(CC1CC1)c1nc(C)nc(Nc2c(Cl)cc(Cl)cc2Cl)c1Cl`, the Potency was > 46 µM (inactive).
For `OC[C@H]1O[C@@H](n2cnc3c(NC4CCCC4)ncnc32)[C@H](O)[C@@H]1O`, the Potency was > 20.6 µM (inactive).
The result for `NCCCS(=O)(=O)O` reads > 46 µM (inactive); that for `O=C(O)CC[C@@H](C(=O)O)N1C(=O)c2ccccc2C1=O`, > 46 µM (inactive); that for `O=C(c1cc(O)c(O)c([N+](=O)[O-])c1)c1ccccc1F`, > 46 µM (inactive).
For the compound `CN1CCc2ccccc2Cc2[nH]c3ccccc3c2CC1`, the Potency is > 46 µM (inactive).
Regarding `O=c1[nH]c2cc([N+](=O)[O-])c([N+](=O)[O-])cc2[nH]c1=O`, the Potency was > 46 µM (inactive).
As to `O=c1[nH]c2ccccc2n1CCCN1CCN(C(c2ccccc2)c2ccccc2)CC1`, the Potency is > 46 µM (inactive) and > 20.6 µM (inactive).
Consider `N#C/C(=C\c1c[nH]c2ccccc12)C(=O)c1ccc(O)c(O)c1`, for which the Potency is > 46 µM (inactive).
